Many of the other results were omitted from the sample, so hits are more common in it than they were.
TTR transcr act: increases transthyretin transcription; SH-SY5Y TTR promoter Gaussia luciferase, luminescence; 100% = recombinant luciferase protein wells; activation, % at 16.7 µM; 92,000 tested, 1.3% active; AID 1117267;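 active = activation above the mean of all tested compounds plus 3 SD, cut at about 9.5% in these data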;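 note: cells exposed to compounds for one day before reading; 0% = median of all test compound wells on the plate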
TTR inh HuH7: HuH7 TTR transcription inhibition, counter-screen | HuH7 TTR promoter-Gaussia luciferase reporter, luminescence | AID 1117279 | inhibition, % at 16.7 µM | shares compounds with TTR transcr act | 1,100 tested, 4% active;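 active = average inhibition above the solvent-only control wells' mean plus 3 SD, cut at about 15% in these data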;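 note: 0% = cells with DMSO only and 100% = cells with inhibitor control FD; inhibitors lower well luminescence so higher value means more inhibition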
TTR act confirm: human TTR transcription activation, confirmation; shares compounds with TTR transcr act; 1,100 tested, under 10 active; activation, % at 16.7 µM; AID 1117280; SHSY5Y TTR promoter Gaussia luciferase, luminescence; 100% = purified Lucia enzyme wells, no cells;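 active = mean activation above a set limit taken from the earlier primary screen, cut at about 11% in these data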;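 note: 0% = DMSO-treated cells and 100% = recombinant Lucia luciferase without cells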
Active calls of the source: *.

SMILES	TTR transcr act	others
O=C(NNC(=O)c1cccc(Br)c1)Nc1ccc(Cl)cc1	-0.5
CC(=O)OCC1(C)CN(c2ccccc2)NC1=O (centres undefined)	-0.1
CCN1CCCCC(NC(=O)c2ccc(Cl)cc2Cl)C1=O (centres undefined)	-0.5
Cc1cc(C)c(N(CC(=O)NCc2ccccc2)C(=O)c2csnn2)c(C)c1	0.0
COc1cc(C2NC(=O)NC(C)=C2C(=O)OC2CCCC(C)C2)cc(Br)c1O (centres undefined)	10.7*	TTR inh HuH7=-12.2;TTR act confirm=-1.0
C[C@H](CO)N1C[C@H](C)[C@H](CN(C)S(=O)(=O)c2cccc(F)c2)Oc2cc(Br)ccc2S1(=O)=O	1.8
CC(C)CN(C(=O)CSc1nnnn1C)C1CCS(=O)(=O)C1 (centres undefined)	2.2
O=C(Cc1cccs1)NC1CCCCN(Cc2ccc(Cl)cc2)C1=O (centres undefined)	4.9
CC1C(=O)N(Cc2cn(CCC3OCCO3)nn2)CCS(=O)(=O)N1Cc1ccc(-c2cccc(N(C)C)c2)cc1 (centres undefined)	36.9*	TTR inh HuH7=-4.3;TTR act confirm=1.3
O=C(CN1C(=O)NC(CCc2ccccc2)C1=O)N1CCCCCC1 (centres undefined)	0.7
CCN(CC(=O)Nc1c(F)cccc1F)C(=O)c1c(-c2ccccc2Cl)noc1C	-0.6
COc1ccc(C(=O)N[C@H]2CC[C@@]34CCCN3C(=O)CCC[C@H]4[C@H]2C)cc1	0.3
COC(=O)CC[C@@H](/C=C/C(=O)OC(C)(C)C)Sc1ccc(C(C)(C)C)cc1	3.5
Cc1cc(NC(=O)C(C)SCC(=O)OC(C)C(=O)Nc2cccc(C#N)c2)no1 (centres undefined)	-0.2
CCC1CCc2sc(C(=O)Nc3cc(S(=O)(=O)N4CCOCC4)ccc3OC)cc2C1 (centres undefined)	-0.5
O=C(NC1CCCCC1)C12CC3CC(C1)CC(n1cncn1)(C3)C2	13.1*	TTR inh HuH7=-4.7;TTR act confirm=-0.2
O=C(O)c1ccc(CSc2nnc(Cc3ccccc3)o2)cc1	12.5*	TTR inh HuH7=42.3*;TTR act confirm=-2.3
COc1ccc(NC(=O)CN(C)C(=O)c2c(C)nn(Cc3ccc(C)cc3)c2Cl)cc1	-0.2
CC(=O)Nc1nc(-c2ccc(Cl)cc2)nc(C)c1C(C)=O	35.8*	TTR inh HuH7=-6.2;TTR act confirm=-0.3
CC(C)C[C@H](NC(C)(C)C(=O)NC1CCCCC1)C(=O)NCC(c1ccccc1)c1ccccc1	-1.2
CCC(=O)N1CCC1(C)C(=O)NS(=O)(=O)c1cccc(C#N)c1 (centres undefined)	-1.3
C=CC(=O)N1C/C=C\C(c2ccc(OC)cc2)N(Cc2ccc(F)cc2)C(=O)C1 (centres undefined)	-1.9
O=C(NCc1ccccc1)N1CCC(Cc2ccccc2)CC1	-0.2
O=C(CN1CCN(Cc2ccc(F)cc2)CC1)NCc1ccccc1	2.1
O=C(Nc1ccc(OC(F)(F)F)cc1)Nc1c(-c2ccc(C(F)(F)F)cc2)nc2ncccn12	7.0
SMILES	TTR transcr act	others
CCCCNS(=O)(=O)c1cc2c3c(c1)CCN3C(=O)CC2	-0.3
Cc1ccc(C(=O)Nc2c[nH]c(=O)[nH]c2=O)cc1	3.4
O=C(O)c1ccc(N2CC3CC(C2)c2cccc(=O)n2C3)c(NC(=S)Nc2ccc(Cl)cc2Cl)c1 (centres undefined)	10.6*	TTR inh HuH7=-3.9;TTR act confirm=0.1
CCC[C@H]1[C@@H](OC(=O)NCc2ccc(Cl)c(Cl)c2)CC[C@@]23CCCN2C(=O)CCC[C@@H]13	-2.9
COc1cccc(OC)c1NC(=O)OCCN1CCCC12CCC(c1ccccc1)CC2 (centres undefined)	0.9
O=C(O)CCc1ccc(-c2ccccc2)n1NC(=O)c1ccco1	21.6*	TTR inh HuH7=-18.7;TTR act confirm=0.4
CCCCCNC(=O)C(C)Sc1ccc(Cl)cc1 (centres undefined)	2.0
Cc1ccc(S(=O)(=O)N(C)C[C@@H]2OCc3cnnn3CCCC(=O)N([C@@H](C)CO)C[C@@H]2C)cc1	2.7
CC(C)(C)NC(=O)NC(=O)CSc1nnc2ccccn12	0.2
COC(=O)[C@]12C[C@H](CC(=O)NCCCN3CCCC3=O)C(=O)N(Cc3cccc4ccccc34)C1=C[C@H](C1CCCC1)O[C@@H]2C	-0.6
NC(=N\N=CCc1ccccc1)/C(N)=N/N=CCc1ccccc1	-1.0
Cc1nnc(SCc2ccc(Cl)cc2)nc1/C=C/N(C)C	9.7*	TTR inh HuH7=17.2*;TTR act confirm=-1.6
O=C(O)c1cc([N+](=O)[O-])cc2ccccc12	15.3*	TTR inh HuH7=-1.4;TTR act confirm=-0.5
CC(=O)c1cccc(NC(=O)c2ccc3c(c2)OCO3)c1	-2.1
Cc1ccc(OCC(=O)NC(=S)Nc2cccc(NC(=O)c3ccccc3)c2)cc1	-0.6
COc1ccc(S(=O)(=O)n2c(N)nc3ccccc32)cc1	-1.2
CCN1C(=O)[C@H]2[C@H]3CN=C(SCC(=O)c4ccccc4)N3[C@@](C)(C(=O)OC)[C@H]2C1=O	13.5*	TTR inh HuH7=-3.0;TTR act confirm=-0.1
Cc1ccc(C(=O)Nc2cc3c(oc2=O)CCCC3=O)cc1	27.5*	TTR inh HuH7=8.2;TTR act confirm=-0.1
O=C(c1ccc(C(F)(F)F)cc1)N1CCC(=O)N([C@H](COCc2ccc(C(F)(F)F)cc2)Cc2ccccc2)CC1	-1.3
CCOc1cc(C(=O)NC(C)CC)cc(OCC)c1OCC (centres undefined)	-3.3
CCCCc1ccc2nc(NC(=O)c3cccs3)sc2c1	1.4
COC(CNC(=O)[C@H](Cc1ccccc1)NC(C)(C)C(=O)NC1CCCCC1)OC	-2.1
Cc1ccc(CC(=O)NCc2ccc3c(c2)OCO3)cc1	-1.0
CCCCCCCCN1C(=O)[C@@H](CC(=O)N2CCOCC2)C[C@@]2(C(=O)OC)C1=C[C@H](C(C)C)O[C@@H]2C1CC1	-0.4
O=C(CSc1nccc(=O)[nH]1)NC1CCCC1	2.6
SMILES	TTR transcr act	others
O=C(Cn1c(-c2ccccn2)nc2ccccc21)N/N=C/c1cccnc1	0.0
COc1ccc(C(=O)COc2nc(C)cc(C)c2C#N)cc1	7.2
CCN1CCN(S(=O)(=O)c2ccc3c(c2)NC(=O)CS3)CC1	2.0
Cc1ccc(C(=O)NCCNC(=O)c2ccc(C)nc2)cc1	0.8
O=S(=O)(Cc1cc(-c2ccc(Cl)cc2)no1)c1ccccc1	12.2*	TTR inh HuH7=-20.9;TTR act confirm=0.4
C[C@@H](NC(=O)Cn1ccc(N)nc1=O)c1cccc2ccccc12	0.4
O=C(Nc1c(C(=O)N2CCCCC2)cnn1-c1ccccc1)c1ccccc1	5.5
COC(=O)[C@]1(C)CN(C(=O)OC(C)(C)C)C2=C1C(=O)C[C@@](C)(C(=O)OC(C)(C)C)C2	-1.7
O=C(C[n+]1ccccc1)Nc1ccccc1	-0.2
CCC1CCCCN1C(=O)CCNS(=O)(=O)c1ccc2c(c1)oc(=O)n2C (centres undefined)	5.8
COC(=O)[C@]12C[C@H](CC(=O)N3CCOCC3)C(=O)N(Cc3ccco3)C1=C[C@H](C1CCCC1)O[C@@H]2C	1.6
O=C(NCCNS(=O)(=O)c1ccc(C(F)(F)F)cc1)N1CCOCC1	11.7*	TTR inh HuH7=-6.0;TTR act confirm=-0.5
CC1C(=O)N(Cc2cn(CCC3OCCO3)nn2)CCS(=O)(=O)N1Cc1ccc(-c2ccc(F)cc2)cc1 (centres undefined)	-0.5
Cc1nc(SCCC(C)C)c([N+](=O)[O-])[nH]1	-1.3
Cn1ncc(Br)c1NC(=O)CSc1ccc(Cl)cc1	-0.5

Source: PubChem (The Scripps Research Institute Molecular Screening Center)
